LAP4-GFP MLPCN: modulators of TOR pathway LAP4-GFP in S. cerevisiae. S. cerevisiae LAP4-GFP multiplex, flow cytometry GFP, 3 h; median GFP as percent of DMSO wells. GFP response vs DMSO, % at 10 µM. actives 0.34% (n = 320,000);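 active = GFP response vs DMSO above a set limit, about the screen mean plus 3 SD, cut at about 150% in these data; inconclusive = under 70 cell events counted for the yeast strain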
CIT2-GFP yeast: modulators of TOR pathway CIT2-GFP in S. cerevisiae. actives 0.065% (n = 320,000). S. cerevisiae CIT2-GFP strain, flow cytometry, 3 h; 100 means same as DMSO wells. AID 2029. GFP response vs DMSO, % at 10 µM;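 active = GFP response relative to DMSO above a set limit, near the screen mean plus 3 SD, cut at about 150% in these data; inconclusive = Fewer than 70 cells measured for a yeast strain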;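 also: ratio of well median GFP fluorescence to mean of DMSO wells on the plate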
MEP2-GFP yeast: yeast TOR pathway MEP2-GFP modulation; AID 2016; GFP response vs DMSO, % at 10 µM; actives 0.51% (n = 330,000); S. cerevisiae MEP2-GFP strain, flow cytometry GFP, 3 h; 100% = DMSO control level;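 active = GFP response versus DMSO above a set limit, roughly screen mean plus 3 SD, cut at about 180% in these data; inconclusive = fewer than 70 cells counted for a yeast strain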;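 also: median GFP fluorescence of the barcode-gated MEP2-GFP cells per well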
AGP1-GFP MLPCN: modulators of TOR pathway AGP1-GFP in S. cerevisiae; S. cerevisiae AGP1-GFP multiplex flow cytometry, 3 h; GFP as percent of DMSO wells; GFP response vs DMSO, % at 10 µM; actives 0.02% (n = 320,000); AID 2066;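 active = GFP response relative to DMSO above a set limit, near screen average plus 3 SD, cut at about 150% in these data; inconclusive = fewer than 70 cells counted for the yeast strain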;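 also: median GFP channel fluorescence of the gated AGP1 strain per well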
GASC-1 inh: blocks human GASC-1 demethylase activity; Q9H3R0; GST-JMJD2C(1-420) H3K9me3 demethylation, DELFIA europium; inhibition, % at 2.35 µM; actives 0.069% (n = 330,000); AID 2099;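 active = more than half of a compound's replicate wells show inhibition beyond 50%, single wells judged on their own value; inconclusive = some, but no more than half, of replicates pass 50% inhibition; inactive = no replicate passes 50% inhibition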;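 also: signal counts dimethyl H3K9 product captured on neutravidin plate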
Target sequence (Q9H3R0 1-420 limits assumed): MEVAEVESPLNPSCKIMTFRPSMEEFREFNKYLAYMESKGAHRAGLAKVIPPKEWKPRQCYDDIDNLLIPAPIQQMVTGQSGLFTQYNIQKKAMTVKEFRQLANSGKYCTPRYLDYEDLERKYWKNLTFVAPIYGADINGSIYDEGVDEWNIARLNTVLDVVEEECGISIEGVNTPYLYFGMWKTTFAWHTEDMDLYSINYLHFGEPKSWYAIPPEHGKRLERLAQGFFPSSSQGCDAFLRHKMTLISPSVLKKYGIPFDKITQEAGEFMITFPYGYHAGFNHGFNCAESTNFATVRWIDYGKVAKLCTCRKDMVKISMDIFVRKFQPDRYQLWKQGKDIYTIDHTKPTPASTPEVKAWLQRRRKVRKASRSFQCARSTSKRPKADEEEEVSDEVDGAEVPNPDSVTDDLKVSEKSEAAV
RPL19A-GFP yeast: alters RPL19A-GFP fluorescence in TOR pathway yeast screen; S. cerevisiae RPL19A-GFP strain, flow cytometry, 3 h; hits give low values; percent response vs DMSO, % at 10 µM; actives 0.3% (n = 330,000);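 active = percent response vs DMSO below 50%; inconclusive = fewer than 70 events counted for the yeast strain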;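 also: median channel GFP fluorescence of the barcoded RPL19A-GFP strain; lower means less RPL19A-GFP as with rapamycin TOR inhibition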
Each line names hits and unclear results; the compound was inactive in the other large screens; [ ] = remark or other dose. An excerpt weighted towards active compounds, which were near 0.97% of everything screened.

OC(CNCC1CCCCC1)COc1ccccc1 (centres undefined)	CIT2-GFP yeast inconclusive, MEP2-GFP yeast 362[may fluoresce violet], AGP1-GFP MLPCN inconclusive, RPL19A-GFP yeast 49[may fluoresce violet]
Cc1[nH]ncc1-c1ccccc1Cl	CIT2-GFP yeast inconclusive, MEP2-GFP yeast 336.5[may fluoresce violet], RPL19A-GFP yeast 47.7[may fluoresce violet]
CCCCn1cc(S(=O)(=O)c2ccccc2)c(=O)c2cc(C)ccc21	CIT2-GFP yeast inconclusive, MEP2-GFP yeast 258.3[may fluoresce violet], AGP1-GFP MLPCN inconclusive, RPL19A-GFP yeast 39.6[may fluoresce violet]
CCOCCCN(C(=O)c1snc(C(N)=O)c1N)C(C(=O)NC1CCCC1)c1ccc(O)cc1 (centres undefined)	none
Nc1ccc(S(=O)(=O)C(F)(F)F)cc1N	none
CCN1/C(=C/c2ccc3cc(C)ccc3[n+]2CC)Sc2ccccc21	LAP4-GFP MLPCN 605[may fluoresce green], CIT2-GFP yeast active[may fluoresce green], MEP2-GFP yeast active[may fluoresce green], AGP1-GFP MLPCN 238[may fluoresce green]
COc1ccccc1NC(=O)c1ccc([N+](=O)[O-])o1	LAP4-GFP MLPCN 159
COc1ccccc1NC(=O)c1cc(S(=O)(=O)NC2CCCC2)ccc1F	CIT2-GFP yeast inconclusive, MEP2-GFP yeast 266.3[may fluoresce violet], AGP1-GFP MLPCN inconclusive, RPL19A-GFP yeast 39.0[may fluoresce violet]
O=C(CS(=O)(=O)c1ccccc1)c1cc2ccccc2oc1=O	LAP4-GFP MLPCN inconclusive, CIT2-GFP yeast inconclusive, MEP2-GFP yeast 183[may fluoresce violet], AGP1-GFP MLPCN inconclusive, RPL19A-GFP yeast 12[may fluoresce violet]
O=C(NC1=NCCS1)c1cccc(F)c1	none
N#CCc1ccc(OC(=O)c2cccnc2Cl)cc1	none
O=C(NC1CC(=O)N(c2ccc3c(c2)OCCO3)C1)N1CCCCC1 (centres undefined)	none
OC1(c2ccccc2)c2ccccc2-c2ncccc21 (centres undefined)	none
CCC1CCCCN1CCCCOc1cccc(Cl)c1 (centres undefined)	none
COC(=O)c1cc(-c2c(-c3ccc4c(c3)OCO4)noc2-c2ccsc2)cc([N+](=O)[O-])c1	none
CCCn1c(=O)[nH]c(=O)c2c1nc(-c1ccc(OC(F)(F)C(F)C(F)(F)F)cc1)n2CCOC (centres undefined)	CIT2-GFP yeast inconclusive, MEP2-GFP yeast 179[may fluoresce violet]
Cc1ccc(OCCNC(=O)c2ccccc2F)cc1	none
CN(C)/C=C/C(=O)c1cnc(-c2ccccc2)s1	LAP4-GFP MLPCN 156.4[may fluoresce violet] (no result: CIT2-GFP yeast)
c1ccc(CSc2ccc(-c3ccccn3)nn2)cc1	LAP4-GFP MLPCN 155.2
COc1cc(OC)nc(Oc2cccc(Cl)c2C)n1	none
Cc1ccc(-n2nc3c(c2NC(=O)C(C)C)CS(=O)(=O)C3)c(C)c1	none
Cc1ccc(S(=O)(=O)N2CCCC(C(=O)NCC3CCCO3)C2)cc1 (centres undefined)	CIT2-GFP yeast inconclusive, MEP2-GFP yeast 274.0[may fluoresce violet]
CCCCOC(=O)C1CCC[C@@H](C)N1 (some centres undefined)	LAP4-GFP MLPCN 164.7
CN(c1ccc(C(=O)O)cc1)S(=O)(=O)c1ccccc1	GASC-1 inh 65
CC1=CC(=O)C=C(C)C1=NOS(=O)(=O)c1ccccc1	none (no result: LAP4-GFP MLPCN, CIT2-GFP yeast, MEP2-GFP yeast, AGP1-GFP MLPCN, RPL19A-GFP yeast)
CC(C)(C)C(=O)/C=c1\[nH]c(=O)/c(=C\c2ccccc2F)s1	CIT2-GFP yeast inconclusive, MEP2-GFP yeast 215[may fluoresce violet]
Cc1ccc(NC(=O)CSC2=C(C#N)C(c3ccco3)CC(=O)N2)cc1 (centres undefined)	CIT2-GFP yeast inconclusive, MEP2-GFP yeast 182.9[may fluoresce violet]
O=C(C1CC1)N1CCc2cc(Br)cc(S(=O)(=O)N3CCOCC3)c21	CIT2-GFP yeast inconclusive, MEP2-GFP yeast 214.1[may fluoresce violet], AGP1-GFP MLPCN inconclusive, RPL19A-GFP yeast 17.9[may fluoresce violet]
CCC(Oc1ccccc1)C(=O)Nc1ccc(S(=O)(=O)Nc2ncccn2)cc1 (centres undefined)	CIT2-GFP yeast inconclusive, MEP2-GFP yeast 236[may fluoresce violet]
COc1ccccc1NC(=O)C1CCN(C(=O)NCc2ccccc2)CC1	none
O=C(CCS(=O)(=O)c1ccc(Br)s1)NC1CCCCCC1	CIT2-GFP yeast inconclusive, MEP2-GFP yeast 448[may fluoresce violet]
CC(C)Oc1ccc(CNC(=O)CCCN2C(=O)C(c3ccccc3)Oc3cccnc32)cc1 (centres undefined)	none
O=[N+]([O-])c1cc2oc3c(c2c(C=NCc2ccccc2)c1O)CCCC3	CIT2-GFP yeast inconclusive, MEP2-GFP yeast 258[may fluoresce violet], AGP1-GFP MLPCN inconclusive
CCC(Oc1ccccc1)C(=O)Nc1ccc(S(=O)(=O)Nc2cnc3ccccc3n2)cc1 (centres undefined)	none
FC(F)(F)c1cc(-c2cccs2)nc2cc(-c3cccs3)nn12	MEP2-GFP yeast 178.9
CN(CC(=O)NCCc1ccc(Cl)cc1)S(=O)(=O)c1cccs1	LAP4-GFP MLPCN inconclusive, CIT2-GFP yeast inconclusive, MEP2-GFP yeast inconclusive, AGP1-GFP MLPCN inconclusive, RPL19A-GFP yeast 20[may fluoresce violet]
C/C(=N\NC(=O)c1ccoc1C)c1cccc2ccccc12	none
O=C(CCN1C(=O)S/C(=C/c2ccccc2)C1=O)Nc1ccc(O)c(C(=O)O)c1	CIT2-GFP yeast inconclusive, AGP1-GFP MLPCN inconclusive, RPL19A-GFP yeast 17[may fluoresce violet]
Cc1cc(C)nc(SCC(=O)NCC2COc3ccccc3O2)n1 (centres undefined)	none
C=CCNC(=O)c1ccc(NC(=O)CC2SC(N3CCCC3)=NC2=O)cc1 (centres undefined)	none
S=c1[nH]nc(-c2cc3c(s2)-c2ccccc2CC3)o1	none
CC(C)NC(=O)COc1ccc(S(=O)(=O)N(C)Cc2ccccc2)cc1	CIT2-GFP yeast inconclusive, MEP2-GFP yeast 407.7[may fluoresce violet]
O=c1oc2cc(O)c(Cl)cc2c2ccccc12	none
COc1ccc(CNC(=O)c2c(O)c3cccc4c3n(c2=O)CCC4)cc1OC	CIT2-GFP yeast inconclusive, MEP2-GFP yeast 295[may fluoresce violet], RPL19A-GFP yeast 38[may fluoresce violet] (no result: AGP1-GFP MLPCN)
Cc1cc(C)c(S(=O)(=O)NCC(=O)NCc2cc(=O)n(C)c(=O)n2C)c(C)c1	none
Cc1ccccc1-n1ncc(C(C)NS(=O)(=O)c2sccc2C)c1C (centres undefined)	none
CCO[C@@H]1OC(C(=O)NC2CC2)=C[C@H](c2ccccc2)[C@H]1CCCO	CIT2-GFP yeast inconclusive, MEP2-GFP yeast 282.4[may fluoresce violet], AGP1-GFP MLPCN inconclusive, RPL19A-GFP yeast 47.4[may fluoresce violet]
O=C(O)CCC(NC(=O)OCc1ccccc1)C(=O)O (centres undefined)	none
Cc1cccc(/N=C/c2c(O)ccc3oc4c(c23)CCCC4)n1	none
COc1ccccc1CNC(=O)CNC(=O)[C@@H]1Cc2ccccc2CN1	CIT2-GFP yeast inconclusive, RPL19A-GFP yeast 30.7[may fluoresce violet]
CCOC(=O)C1=C(Cc2ccc(F)cc2)C(=O)c2ccccc2C1=O	LAP4-GFP MLPCN 155
COc1ccccc1NC(=O)c1ccc(N2CC3CC(C2)c2cccc(=O)n2C3)c(NC(=O)c2ccncc2)c1 (centres undefined)	none
O=C(O)c1ccc(Cl)c(S(=O)(=O)Nc2cccc(C(=O)Nc3cccc(C(F)(F)F)c3)c2)c1	none
CCC(C)c1ccc(N(C(=O)c2ccco2)C(C(=O)NC2CCCC2)c2cccnc2)cc1 (centres undefined)	CIT2-GFP yeast inconclusive, MEP2-GFP yeast 271[may fluoresce violet]
CC(=O)c1cccc(OCC(=O)Nc2cccc(C(=O)Nc3c(C)n(C)n(-c4ccccc4)c3=O)c2)c1	none
COc1ccc(Nc2ncnc3sc(-c4ccccc4)cc23)cc1OC	GASC-1 inh 54.2

Screening data deposited in PubChem BioAssay by several laboratories.
